RORg inh – qHTS for inhibitors of ROR gamma transcriptional activity; 310,000 tested, 5.4% active; Nuclear receptor ROR-gamma (Mus musculus), P51450; Drosophila S2 Gal4-RORgamma UAS-luciferase reporter, 20 h; AID 2551, 2010; Potency, µM (doses to about 53.6 µM), actives largely listed as inhibitors; also: nearly all actives have a fitted effect of over 60% in size
Target sequence (P51450 whole entry, looked up, the tested form may be a part): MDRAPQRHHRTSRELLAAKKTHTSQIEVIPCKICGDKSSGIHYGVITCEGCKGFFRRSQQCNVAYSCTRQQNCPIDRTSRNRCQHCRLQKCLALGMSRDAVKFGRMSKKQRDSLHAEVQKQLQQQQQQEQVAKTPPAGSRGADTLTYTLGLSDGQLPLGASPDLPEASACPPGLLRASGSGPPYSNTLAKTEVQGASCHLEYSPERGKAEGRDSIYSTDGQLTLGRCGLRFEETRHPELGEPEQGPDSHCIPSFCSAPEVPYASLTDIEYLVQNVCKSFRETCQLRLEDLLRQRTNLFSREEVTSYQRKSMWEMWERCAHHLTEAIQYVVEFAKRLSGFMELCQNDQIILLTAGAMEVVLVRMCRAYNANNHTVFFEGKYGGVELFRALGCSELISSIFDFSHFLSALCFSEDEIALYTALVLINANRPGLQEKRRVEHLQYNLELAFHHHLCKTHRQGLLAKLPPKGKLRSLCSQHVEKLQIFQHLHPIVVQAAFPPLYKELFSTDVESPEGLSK
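A Gal4/UAS one-hybrid system in insect cells: metallothionein-promoter Gal4–ROR gamma fusion plus Photinus luciferase reporter. Copper sulfate 700 uM final, 20 hr ambient incubation, luminescent detection after 10 min with reagent.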
Gal4-VP16 FLuc – VP16 counterscreen qHTS for inhibitors of ROR gamma transcriptional activity; Drosophila S2 Gal4-VP16 UAS-luciferase, luminescence, 20 h; Potency, µM (titrated, usually from 53.6 µM), actives largely listed as inhibitors; 310,000 tested, 3.5% active; AID 2546, 2010;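 also: Gal4-VP16 expression switched on by copper sulfate through the metallothionein promoter; nearly all actives have a fitted effect of over 50% in size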
ERG Ets-DNA blk – qHTS for Small Molecule Inhibitors of the ERG Ets/DNA interaction | Transcriptional regulator ERG (Homo sapiens), P11308 | fluorescence polarization, His-ERG Ets domain / labelled DNA | Potency, µM (top dose mostly 76.9 µM), usual class: inhibitors | 370,000 tested, 0.028% active | AID 624246, 2012; active = well fitted inhibition curve with a large enough effect in the polarisation, with a control signal flat; inconclusive = small, poorly fitted or top-dose-only effect, or effect the other way, or a change in a side signal; inactive = no such curve, though single readings can be large or run the other way; the % refers to the polarisation;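 also: polarization taken with two DNA probes labelled with fluorescein and Texas red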
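His-tagged ERG Ets domain (1 uM in the protein solution; 300mM KCl, 50mM Tris-HCl, 1mM EDTA, 1mM DTT, pH 7.5) received compound, then a probe mix of 5 nM fluorescein-DNA and 100nM Texas-615-DNA. Fluorescence polarization was read for both dyes.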
Integrin act MD – qHTS for Activators of Integrin-Mediated Alleviation for Muscular Dystrophy | Potency, µM (titrated, usually from 38.3 µM), actives largely listed as activators | 350,000 tested, 0.064% active | AID 624291, 2012 | alpha7betagal myoblasts, beta-gal FDG fluorescence, 48 h; also: nearly all actives have a fitted effect of over 60% in size
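Alpha7betagal+/- myoblasts (passage 13) were plated 16-24 hr, then exposed to compounds (1:260 dilution of DMSO stock) for 48 hours at 37C. After MPER lysis, β-galactosidase reporter activity was read as FDG fluorescence (ex 480/em 540) after 30 minutes.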
Giardia kill – Small Molecules that selectively kill Giardia lamblia: qHTS; Giardia lamblia trophozoite viability; AID 540267, 2011; 340,000 tested, 0.15% active; activity change, % at 7.66 µM, hits read low; in the data active = activity change below about -80%; inconclusive = between about -30% and that limit;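 also: parasites exposed to compound for two days anaerobically before the ATP read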
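Anaerobic 48 hrs incubation at 37 deg C of 100 trophozoites/well with test compounds; ATPLite 1-Step luminescence, 15-30 min RT, reports cellular ATP as viability.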
A number is an active result; [ ] = dose if it differs, or a comment. The sample as a whole holds a higher share of hits than the screen did. Unless noted, calls follow the shape of the dose curve; as a rule, active = well fitted curve in the direction sought with a large enough effect; inconclusive = small, poorly fitted or top-dose-only effect, or another doubt; inactive = no such curve, though single readings can be large; an effect the other way counts as inactive or inconclusive.

For COc1cccc(/C=N/NC(=O)CNC(=O)COc2cccc(C)c2)c1O the results were RORg inh 0.282µM, Gal4-VP16 FLuc 2.24µM, ERG Ets-DNA blk inactive, Integrin act MD inactive and Giardia kill inactive.
N/C(=N\c1nc2ccccc2o1)NC(=O)/C=C/c1ccccc1 was read as RORg inh inactive, Gal4-VP16 FLuc inactive, ERG Ets-DNA blk inactive, Integrin act MD inconclusive and Giardia kill inactive.
COc1ccc(C2c3c(ncn(Cc4ccco4)c3=N)Oc3ccc4ccccc4c32)cc1 (centres undefined) was read as RORg inh 18µM, Gal4-VP16 FLuc 8.9µM, ERG Ets-DNA blk inactive, Integrin act MD inactive and Giardia kill inactive.
Cc1cc(O)c(NC(=S)NC(=O)c2ccc(-c3ccc(Cl)cc3)o2)cc1C was read as RORg inh 3.16µM, Gal4-VP16 FLuc 5.01µM, ERG Ets-DNA blk inactive, Integrin act MD inactive and Giardia kill inactive.
Screening O=C(NC(=S)N1CCc2ccccc21)c1ccccc1 returned RORg inh 0.562µM, Gal4-VP16 FLuc 0.501µM, ERG Ets-DNA blk inactive, Integrin act MD inactive and Giardia kill inactive.
For O=C1/C(=C/c2cccnc2)SC(=S)N1c1ccc(F)cc1 the results were RORg inh 11µM, Gal4-VP16 FLuc inactive, ERG Ets-DNA blk inactive, Integrin act MD inactive and Giardia kill inactive.
For CCOc1cc(/C=N/n2c(COc3ccccc3)n[nH]c2=S)ccc1O the results were RORg inh 5µM, Gal4-VP16 FLuc inconclusive, ERG Ets-DNA blk inactive, Integrin act MD inactive and Giardia kill inactive.
Screening Cc1cc(C)c2nc(N3CCCC(C(=O)NCc4cccc(Cl)c4)C3)sc2c1 (centres undefined) returned ERG Ets-DNA blk inactive.
Screening O=C(Nc1ccc([N+](=O)[O-])cc1Cl)c1cc(Cl)cc(Cl)c1O returned Giardia kill inactive.
Cc1ccc(-c2c(C(=O)Nc3ccc(F)c(F)c3)oc(=O)c3ccccc23)cc1 was read as ERG Ets-DNA blk inactive.
CCCc1nc2ccccc2n1Cc1ccccc1OC was read as RORg inh 6.3µM, Gal4-VP16 FLuc inconclusive, ERG Ets-DNA blk inactive, Integrin act MD inactive and Giardia kill inactive.
`O=C(Cc1c(F)cccc1Cl)N/N=C/c1cccnc1` gave RORg inh inactive, Gal4-VP16 FLuc inactive, ERG Ets-DNA blk inactive, Integrin act MD inconclusive and Giardia kill inactive.
Screening Cc1ccc(NC(=O)C2CCN(S(=O)(=O)c3ccc(N4CCCC4=O)cc3)CC2)cc1Cl returned RORg inh inconclusive, Gal4-VP16 FLuc 3.2µM, ERG Ets-DNA blk inactive, Integrin act MD inactive and Giardia kill inactive.
Cc1ccc(/C=N/NC(=O)c2cccc(S(=O)(=O)Nc3ccccc3Cl)c2)o1 was read as RORg inh 13µM, Gal4-VP16 FLuc inconclusive, ERG Ets-DNA blk inactive, Integrin act MD inactive and Giardia kill inactive.
Cc1sc(NC(=S)Nc2ccc(F)cc2)c(C(N)=O)c1C was read as RORg inh 8.9µM, Gal4-VP16 FLuc 11µM, ERG Ets-DNA blk inactive, Integrin act MD inactive and Giardia kill inactive.
`COc1ccc(-c2coc3cc(OC(C)=O)ccc3c2=S)cc1` gave ERG Ets-DNA blk inactive, Integrin act MD inactive and Giardia kill inactive.
Screening O=C(CSc1cccc[n+]1[O-])Nc1ccccc1Oc1ccccc1 returned RORg inh 6.3µM, Gal4-VP16 FLuc 7.9µM, ERG Ets-DNA blk inactive, Integrin act MD inactive and Giardia kill inactive.
O=C(Nc1nc2n(n1)C(c1ccc(F)cc1)C=C(c1ccccc1)N2)c1ccco1 (centres undefined) was read as ERG Ets-DNA blk inactive.
CC(C)(C)C(=O)/C(=C\c1ccc([N+](=O)[O-])cc1)n1cncn1 was read as RORg inh 2.2µM and Gal4-VP16 FLuc 4.5µM.
For C=CCn1c(-c2c[nH]c3ccccc23)n[nH]c1=S the results were RORg inh inactive[10 µM], Gal4-VP16 FLuc inconclusive, ERG Ets-DNA blk inactive, Integrin act MD inactive and Giardia kill inactive.
CCOc1ccc(Br)cc1/C=N/O was read as RORg inh inactive, Gal4-VP16 FLuc inactive, Integrin act MD inactive and Giardia kill inactive.
COc1ccc(N(Cc2nnc3n2CCCCC3)C(=O)Nc2ccc(Cl)cc2)cc1Cl was read as ERG Ets-DNA blk inactive.
For COc1ccc(C2=Nn3c(nnc3-c3ccc(OC)cc3OC)SC2)c(OC)c1 the results were RORg inh inactive and Gal4-VP16 FLuc inactive.
`COCCCN(C(=S)Nc1cc(C)cc(C)c1)C(C)c1ccncc1` (centres undefined) gave RORg inh 13µM, Gal4-VP16 FLuc inconclusive, ERG Ets-DNA blk inactive, Integrin act MD inactive and Giardia kill inactive.
For O=C(Nc1nccs1)c1ncc(Cl)c(Cl)c1Cl the results were RORg inh 7.9µM, Gal4-VP16 FLuc 4µM, ERG Ets-DNA blk inactive, Integrin act MD inactive and Giardia kill inactive.
`O=C(N/N=C\c1cccc([N+](=O)[O-])c1O)C1COc2ccccc2O1` (centres undefined) gave RORg inh 1.8µM, Gal4-VP16 FLuc 2µM, ERG Ets-DNA blk inactive, Integrin act MD inactive and Giardia kill inactive.
`Cc1ccc2ccc3cc(C(=O)Nc4ccc(C)c(F)c4)nc3c2[nH]1` gave ERG Ets-DNA blk inactive.
C/C(=N\NC(=O)c1ccc(NS(=O)(=O)c2cccs2)cc1)c1cccs1 was read as RORg inh inconclusive, Gal4-VP16 FLuc inactive, ERG Ets-DNA blk inactive, Integrin act MD inactive and Giardia kill inactive.
`COc1cccc(/C=N/N=C(\N)c2nonc2N)c1O` gave RORg inh 0.1µM, Gal4-VP16 FLuc 0.63µM, ERG Ets-DNA blk inactive, Integrin act MD inactive and Giardia kill inactive.
For CCc1nc2ccccc2n1Cc1ccccc1OC the results were RORg inh 7.1µM, Gal4-VP16 FLuc inconclusive, ERG Ets-DNA blk inactive, Integrin act MD inactive and Giardia kill inactive.
For O=C(Nc1nccs1)c1cc([N+](=O)[O-])ccc1Cl the results were ERG Ets-DNA blk inactive, Integrin act MD inactive and Giardia kill inconclusive.
For Cc1cc(=O)n(Cc2ccco2)c(=S)[nH]1 the results were Integrin act MD inactive.
Screening CSc1ccc(/C=N/n2c(Cc3ccc(Br)cc3)n[nH]c2=S)cc1 returned RORg inh inconclusive, Gal4-VP16 FLuc inactive, ERG Ets-DNA blk inactive, Integrin act MD inactive and Giardia kill inactive.
`COc1cc(/C=N/NC(=O)NC23CC4CC(CC(C4)C2)C3)ccc1O` gave RORg inh inactive, Gal4-VP16 FLuc inactive, ERG Ets-DNA blk inactive, Integrin act MD inactive and Giardia kill inactive.
For COc1cc(C(=O)Nc2cccc3ncccc23)cc(OC)c1OC the results were RORg inh 35µM, Gal4-VP16 FLuc inactive, ERG Ets-DNA blk inactive, Integrin act MD inactive and Giardia kill inactive.

Bioassay records as filed in PubChem.
